Shown are actives, neighbours in structure and some others; about 18% of the full set was active somewhere.
TDP1 block: qHTS Assay for Inhibitors of Tyrosyl-DNA Phosphodiesterase (TDP1); Tyrosyl-DNA phosphodiesterase 1 (Homo sapiens), Q9NUW8; recombinant TDP1, AlphaScreen DNA substrate cleavage; Potency, µM (series often up to 130 µM), most hits filed as inhibitors; 350,000 tested, 0.28% active; also: nearly all actives have a fitted effect of over 40% in size
Target sequence (Q9NUW8 whole entry, looked up): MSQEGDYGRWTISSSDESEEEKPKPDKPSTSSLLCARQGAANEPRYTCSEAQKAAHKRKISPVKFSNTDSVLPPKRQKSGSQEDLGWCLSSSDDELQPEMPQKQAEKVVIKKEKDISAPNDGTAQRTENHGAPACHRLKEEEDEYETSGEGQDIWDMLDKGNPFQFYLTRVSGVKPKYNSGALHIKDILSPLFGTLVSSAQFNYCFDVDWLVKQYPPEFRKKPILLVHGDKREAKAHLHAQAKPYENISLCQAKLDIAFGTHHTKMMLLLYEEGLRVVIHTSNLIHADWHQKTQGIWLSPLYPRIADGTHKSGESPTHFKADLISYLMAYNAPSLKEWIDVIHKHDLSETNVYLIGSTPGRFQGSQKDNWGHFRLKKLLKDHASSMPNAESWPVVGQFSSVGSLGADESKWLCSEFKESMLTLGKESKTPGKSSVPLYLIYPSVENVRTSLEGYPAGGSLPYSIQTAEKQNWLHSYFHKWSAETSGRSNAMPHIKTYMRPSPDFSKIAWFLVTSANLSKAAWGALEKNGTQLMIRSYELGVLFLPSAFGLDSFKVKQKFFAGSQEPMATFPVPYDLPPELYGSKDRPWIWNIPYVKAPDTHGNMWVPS
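Steps: enzyme plus compound, 15 min RT; add biotin/phosphotyrosine-FITC oligonucleotide (15 nM final), react 5 min; add donor/acceptor beads (10 ug/ml final), 10 min; read AlphaScreen. Tdp1 at 1 nM final.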
HepG2 tox: qHTS for Inhibitors of TGF-b: Cytotox Counterscreen; HepG2 CAGA-GFP viability, ATP luminescence, 18 h; Potency, µM (highest dose often 46.1 µM), actives largely listed as cytotoxic; 410,000 tested, 0.76% active
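HepG2 CAGA-GFP cells (1000/well, DMEM with 1% FBS) received compound, then TGF-beta at 500 pg/mL final, and were incubated 18 hours at 37 degrees C. Viability was read by CellTiter-Glo luminescence. Media-only wells were set as complete cell-killing and DMSO as no toxicity.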
DT40 TDP1 CPT: qHTS for Inhibitors of human tyrosyl-DNA phosphodiesterase 1 (TDP1): qHTS in cells in presence of CPT | chicken DT40 Tdp1-/-;hTDP1 cells + 20 nM CPT, ATP luminescence, 48 h | Potency, µM (series often up to 46.2 µM), usual class: inhibitors | 420,000 tested, 12% active; also: nearly all actives have a fitted effect of over 55% in size
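Cell growth measured by CellTiter-Glo luminescence after a minimum 48 h, 37 C compound exposure with 20 nM CPT in Tdp1-knockout DT40 cells stably expressing hTDP1, seeded 400/well; qHTS titration format.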
TGFb inhibitor: qHTS for Inhibitors of TGF-b | Potency, µM (series often up to 46.1 µM), usual class: inhibitors | HepG2 CAGA-GFP TGF-b/SMAD3 reporter, GFP fluorescence, 18 h; TGF-beta stimulated, 500 pg/mL final | AID 588855, 2011 | 410,000 tested, 1.2% active; also: nearly all actives have a fitted effect of over 65% in size
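Using HEPG2 CAGA-GFP reporter cells at 1000 cells/well, we pinned test compounds, stimulated with recombinant TGF-beta (500 pg/mL final) and measured total well GFP after 18 h.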
IL1B secr inh: qHTS for Inhibitors of Inflammasome Signaling: IL-1-beta AlphaLISA Primary Screen | THP-1 LPS/ATP IL-1B secretion, AlphaLISA, 16 h; stronger effect = lower value | activity change, % at 57.5 µM | 360,000 tested, 4.7% active; in the data active = activity change below about -50%; inconclusive = mostly about -30% to -49%
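Secreted IL-1B measured by AlphaLISA bead assay after 16 h compound exposure of THP-1 cells; compounds (final up to 57.5 uM) added 1 h before LPS (250 ng/mL) and ATP (1.25 mM) stimulation; lower signal means less secretion.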
TDP1 cell noCPT: qHTS for Inhibitors of human tyrosyl-DNA phosphodiesterase 1 (TDP1): qHTS in cells in absence of CPT; DT40 Tdp1-/- hTDP1 cells, no CPT, ATP luminescence, 48 h; Potency, µM (doses to about 46.2 µM), most hits filed as inhibitors; AID 686978, 2013; 420,000 tested, 15% active; also: nearly all actives have a fitted effect of over 55% in size
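Seeded 400 DT40-hTDP1 cells/well (vehicle DMSO, no 20 nM CPT); pinned compounds; ≥48 hr at 37 °C; CellTiter-Glo luminescence as viability measure.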
Numbers stand for hits; i = inactive; ? = inconclusive; nt = no result given; [ ] = dose if it differs, or a comment. Unless noted, calls follow the shape of the dose curve; as a rule, active = well fitted curve in the direction sought with a large enough effect; inconclusive = small, poorly fitted or top-dose-only effect, or another doubt; inactive = no such curve, though single readings can be large; an effect the other way counts as inactive or inconclusive.

SMILES	TDP1 block	HepG2 tox	DT40 TDP1 CPT	TGFb inhibitor	IL1B secr inh	TDP1 cell noCPT
Cc1c(C(=O)NCC2CC2)sc2ncnc(NCCN3CCCCC3)c12	nt	nt	i	nt	nt	i
CC1(C(=O)O)CCC(C(=O)Nc2cccc(F)c2)C1(C)C (configuration not stated)	nt	i	i	i	i	i
CC(C)(C)N(Cc1ccccc1)C(=O)COC(=O)C1=NN(c2ccccc2)C(=O)CC1	i	i	i	?	i	i
Cc1cc2c(cc1NS(=O)(=O)c1ccc(F)cc1)n(C)c(=O)c(=O)n2C	i	i	i	i	nt	i
O=C(Oc1ccccc1)N1CCC[C@@]2(CCN(c3ncccn3)C2)C1	nt	nt	i	nt	nt	i
Clc1cccc(Cl)c1Cn1cnc2c(N3CCCCCC3)ncnc21	i	i	18µM	i	-74	10µM
C=CC(=O)Nc1cccc(N(C)c2ccnc(Nc3ccc(N4CCN(C)CC4)cc3)n2)c1	nt	i	?	5µM	-100	5.2µM
O=C1C=C(c2ccc(-c3ccccc3)c(F)c2)C[C@@H](c2ccc(F)cc2)C1	i	i	?	i	i	?
CN(C)S(=O)(=O)c1ccc(Cl)c(C(=O)Nc2ccc(S(=O)(=O)N3CCOCC3)cc2)c1	i	i	10µM	i	i	9.2µM
Cc1ccc2c(C)c(C(=O)N3CCN(c4ncccn4)CC3)oc2c1C	i	i	21µM	?	i	16µM
Cc1cccc(CN2CCN(C3CN(Cc4ccc(F)cc4)S(=O)(=O)C3)CC2)c1 (configuration not stated)	nt	i	?	i	i	?
Cc1cccc(N(C(=O)c2nsc(Cl)c2Cl)C(C(=O)NC2CCCC2)c2ccc(O)cc2)c1C (configuration not stated)	i	i	?	i	-73	?
CN(Cc1nc2ccccc2c(=O)[nH]1)C(=O)COc1ccccc1Cc1ccccc1	i	i	?	i	i	?
O=C(CSc1ccc(Cl)cc1)N/N=C/c1ccc([N+](=O)[O-])o1	nt	i	16.4µM	?	i	?
CCOc1ccc(-c2c(C)nn3c(C)c(C(=O)NCc4ccc(Cl)cc4)cnc23)cc1OCC	i	i	1.2µM	i	nt	1.6µM
COc1ccc([C@H]2N[C@]3(CCCN(Cc4ccc(F)cc4)C3=O)[C@H]3C(=O)N(C)C(=O)[C@@H]23)cc1	nt	i	i	i	i	i
Cc1cnc(-n2ncc(C(=O)NC(C)(C)CO)c2-c2cccs2)nc1-c1ccc(F)cc1	nt	nt	i[9.04 µM]	nt	nt	?
CCCCc1c(C)nc2c(-c3ccc(Cl)cc3)c(C)[nH]n2c1=O	i	i	4.61µM	?	nt	1.64µM
COc1nnc(-c2ccc(C)cc2)c2ccccc12	nt	i	i	i	i	?
Cn1ncc2c(NCc3cccc(Cl)c3)ncnc21	i	i	15µM	i	nt	?
COc1ccccc1C(=O)Nc1nc2nc(C)cc(=O)n2[nH]1	i	i	i	?	nt	?
Nc1nc(SCC(=O)Nc2ccc3c(c2)OCO3)n[nH]1	i	10µM	i	i	i	i
CSc1ccc(S(=O)(=O)NCC(=O)OCC(=O)N2CC(C)CC(C)C2)cc1[N+](=O)[O-] (configuration not stated)	i[0.505 µM]	i	i	i	i	i
CC(C)c1ccc(OCC(O)CN2CCN(c3ccccc3)CC2)cc1 (configuration not stated)	i	i	?	i	-74	?
Cc1c(NC(=O)c2cc3ccccc3o2)cccc1-c1nc2ccccc2o1	i[12.3 µM]	i	?	?	nt	?
SMILES	TDP1 block	HepG2 tox	DT40 TDP1 CPT	TGFb inhibitor	IL1B secr inh	TDP1 cell noCPT
Cn1nc(-c2ccc(Cl)cc2)c2cc(C(=O)N3CCN(c4ccccc4)CC3)sc21	i	i	?	i	i	?
COc1cc(OC)c(OC)cc1CN1CCOc2ccc(CN3CCN(C(C)=O)CC3)cc2C1	nt	nt	i[9.04 µM]	nt	nt	21µM
O=C(Nc1ccccc1Cl)c1ccc([N+](=O)[O-])o1	i	i	?	?	-97	29µM
CCOc1ccc(NC(=O)CCc2c(C)nc3nc(-c4cc(OC)cc(OC)c4)nn3c2C)cc1	i	i	i	i	nt	?
COC(=O)c1cscc1S(=O)(=O)Cc1ccccc1	nt	i	i	i	i	?
CCCCn1c2ccccc2c2nnc(SCCN3CCCCC3)nc21	nt	i	?	i	i	16µM
O=C1c2ccccc2NC(c2cccc(O)c2)N1O (configuration not stated)	nt	i	i	i	i	i
Nc1ccc(N)c(Cl)c1	i	nt	nt	nt	nt	nt
Cc1cc(C)cc(-n2c(SCC(=O)N3CCCCCC3)nc3c([nH]c4ccccc43)c2=O)c1	i	i	i	i	nt	i
CCC(=O)N1CCc2cc(Br)cc(S(=O)(=O)CCC(=O)N3CCN(c4cccc(C(F)(F)F)c4)CC3)c21	i	i	?	i	nt	?
CNC(=S)N/N=C(\C)c1ccccc1	nt	i	7.3µM	?	i	13µM
CN1CCN(c2ncc3nc(-c4ccc(Cl)cc4)c(=O)n(Cc4ccc(F)cc4)c3n2)CC1	nt	nt	i	nt	nt	?
O=C(c1ccc(Oc2ccc(C(F)(F)F)cc2[N+](=O)[O-])cc1)N1CCOCC1	i	i	?	i	i	15µM
Cc1oc2ncn(CC(C)C)c(=O)c2c1C(=O)NCCc1ccccc1	i	i	?	i	nt	16µM
Cc1cccc(C=Nc2ccc3c4c(cccc24)CC3)c1O	i	i	i	i	i	i
O=C(NCc1nc(-c2ccc(C(F)(F)F)cc2)no1)Nc1ccc(OC(F)(F)F)cc1	i	i	?	11µM	-90	8.2µM
O=C(NCCC1CCCCN1S(=O)(=O)c1ccc(Cl)cc1)C(=O)NCc1ccncc1 (configuration not stated)	i	i	?	?	i	?
Cc1ccc(-n2ncc3c(N4CCN(CCO)CC4)ncnc32)cc1Cl	i	i	11.6µM	i	nt	?
C#Cc1ccc([C@H]2C=C(C(=O)Nc3ccccc3)O[C@@H](OCc3ccc(CO)cc3)C2)cc1	i	i	?	i	-57	?
COC(CNC(=O)CNC(=S)N(Cc1ccccc1)Cc1cccnc1)OC	i	i	i	i	i	i
COc1cccc(-n2c(=O)[nH]cc(C(=O)Nc3ccc4c(c3)OCCO4)c2=O)c1	i	i	4.11µM	i	i	i
